Experiment [1] is described as follows: qHTS assay to identify small molecule antagonists of the sonic hedgehog signaling (Shh) pathway (AID 1259369). Further: nearly all actives have a fitted effect of over 45% in size. Further: potency means the concentration at half of the fitted maximal effect. Summed up: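 Screening used 3T3Gli1-Luc cells at 2,000 per well, compounds delivered in DMSO, and conditioned medium as agonist stimulus; plates incubated 24hr at 37 C and 5% CO2 before a 30min luciferase step.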
On the technique in general: qHTS replaces the single test concentration by a dilution series.

In experiment [2] the target is Estrogen receptor beta (Homo sapiens) (UniProt Q92731). The experiment is described as follows: qHTS assay to identify small molecule agonists of the estrogen receptor beta (ER-beta) signaling pathway (AID 1259377; active means well fitted activation curve with a large enough effect in the signal ratio in the repeat runs, not every such curve was filed as active; the % refers to the signal ratio). An outline of the steps:
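Ratiometric beta-lactamase FRET read-out came after 2 h substrate loading at room temperature. It followed 16 h compound treatment at 37C of GripTite HEK293T cells carrying a UAS-bla reporter, plated in 2% charcoal-stripped FBS medium.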

For experiment [3] the target is unchanged. The experiment is described as follows: qHTS assay to identify small molecule antagonists of the estrogen receptor beta (ER-beta) signaling pathway (AID 1259378; active means well fitted inhibition curve with a large enough effect in the signal ratio in the repeat runs, not every such curve was filed as active; the % refers to the signal ratio). An outline of the steps:
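ER-beta-UAS-bla HEK293T (GripTite) cells in 2% charcoal-stripped FBS medium were preincubated 6 hr at 37C, dosed with compound, then stimulated with 1 nM E2 (final) for 16 hr; beta-lactamase reporter read by B/G FRET fluorescence after 2 hr substrate loading.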

Experiment [4] is described as follows: qHTS assay to identify small molecule agonists of the androgen receptor (AR) signaling pathway in the presence of an antagonist - cell viability counter screen (AID 1259379; active means well fitted curve in the direction sought with a large enough effect in the repeat runs; an effect the other way counts as inactive or inconclusive;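 further: MDA-kb2 human breast cancer cells carrying an MMTV luciferase reporter; series mostly up to about 92 µM; nearly all actives have a fitted effect of over 25% in size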). An outline of the steps:
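In MDA-kb2 cells (human breast carcinoma, MMTV-luciferase), compounds at 15 concentrations plus 3.0uM nilutamide; 16 hr, 37C, 0% CO2; CellTiter-Fluor fluorescence read for viability.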

Experiment [5] addresses Androgen receptor (Homo sapiens) (UniProt P10275). The experiment is described as follows: qHTS assay to identify small molecule agonists of the androgen receptor (AR) signaling pathway in the presence of an antagonist (AID 1259381). Further: nearly all actives have a fitted effect of over 15% in size. Summed up:
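Here, 15-concentration compound series were pin-transferred onto MDA-kb2 MMTV-luciferase cells already dosed with nilutamide (3.0uM final). After 16hr at 37C, ONE-Glo was added and luminescence read 30min later at room temperature.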

A short description of experiment [6]: qHTS assay to identify small molecule agonists or antagonists of the thyroid stimulating hormone receptor (TSHR) signaling pathway - wild type cell line counter screen (AID 1259384). An outline of the steps: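 Wild-type HEK293 cells were plated 18 h at 37 C/5% CO2, pin-dosed with compound plus Ro20-1724 medium, held 30 min at room temperature, then given cAMP-d2 and anti-cAMP-cryptate; fluorescence was read after 1 h. Fifteen concentrations, triplicate.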

In experiment [7] the target is Thyrotropin receptor (Homo sapiens) (UniProt P16473). The experiment is described as follows: qHTS assay to identify small molecule antagonists of the thyroid stimulating hormone receptor (TSHR) signaling pathway (AID 1259385). Further: nearly all actives have a fitted effect of over 20% in size. Summed up:
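TSHR-HEK293 cells were plated and held 18 h at 37C/5% CO2, then given compound plus Ro20-1724 and stimulated with TSH at 1.5 ng/mL final. After 30 min at room temperature, cAMP was detected with cAMP-d2/anti-cAMP-cryptate (1 h) by fluorescence.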

Experiment [8] in a line: qHTS assay to identify small molecule agonists of the estrogen receptor alpha (ER-alpha) signaling pathway in the presence of an antagonist - cell viability counter screen (AID 1259386; active means well fitted curve in the direction sought with a large enough effect in the repeat runs; an effect the other way counts as inactive or inconclusive;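 further: series mostly up to about 92 µM; cells exposed to compounds for 22 h at 37 °C before the viability read; nearly all actives have a fitted effect of over 30% in size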). Summed up:
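Fluorescent CellTiter-Fluor viability signal from VM7Luc4E2 cells, with the reagent added during the final hour of a 22hr compound exposure at 37C in the presence of 10.0nM ICI-182,780.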

The target in experiment [9] is Progesterone receptor (Homo sapiens) (UniProt P06401). The experiment is described as follows: qHTS assay to identify small molecule agonists of the progesterone receptor (PR) signaling pathway (AID 1346784). Further: nearly all actives have a fitted effect of over 30% in size. An outline of the steps: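 Agonist qHTS: compounds pinned onto 3,000 PR-UAS-bla HEK 293T cells per well in charcoal-stripped serum medium, 16hr at 37C, then beta-lactamase activity measured by LiveBLAzer FRET fluorescence after 2 hours at room temperature.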
Chain of Progesterone receptor (Homo sapiens) (P06401 whole entry, looked up): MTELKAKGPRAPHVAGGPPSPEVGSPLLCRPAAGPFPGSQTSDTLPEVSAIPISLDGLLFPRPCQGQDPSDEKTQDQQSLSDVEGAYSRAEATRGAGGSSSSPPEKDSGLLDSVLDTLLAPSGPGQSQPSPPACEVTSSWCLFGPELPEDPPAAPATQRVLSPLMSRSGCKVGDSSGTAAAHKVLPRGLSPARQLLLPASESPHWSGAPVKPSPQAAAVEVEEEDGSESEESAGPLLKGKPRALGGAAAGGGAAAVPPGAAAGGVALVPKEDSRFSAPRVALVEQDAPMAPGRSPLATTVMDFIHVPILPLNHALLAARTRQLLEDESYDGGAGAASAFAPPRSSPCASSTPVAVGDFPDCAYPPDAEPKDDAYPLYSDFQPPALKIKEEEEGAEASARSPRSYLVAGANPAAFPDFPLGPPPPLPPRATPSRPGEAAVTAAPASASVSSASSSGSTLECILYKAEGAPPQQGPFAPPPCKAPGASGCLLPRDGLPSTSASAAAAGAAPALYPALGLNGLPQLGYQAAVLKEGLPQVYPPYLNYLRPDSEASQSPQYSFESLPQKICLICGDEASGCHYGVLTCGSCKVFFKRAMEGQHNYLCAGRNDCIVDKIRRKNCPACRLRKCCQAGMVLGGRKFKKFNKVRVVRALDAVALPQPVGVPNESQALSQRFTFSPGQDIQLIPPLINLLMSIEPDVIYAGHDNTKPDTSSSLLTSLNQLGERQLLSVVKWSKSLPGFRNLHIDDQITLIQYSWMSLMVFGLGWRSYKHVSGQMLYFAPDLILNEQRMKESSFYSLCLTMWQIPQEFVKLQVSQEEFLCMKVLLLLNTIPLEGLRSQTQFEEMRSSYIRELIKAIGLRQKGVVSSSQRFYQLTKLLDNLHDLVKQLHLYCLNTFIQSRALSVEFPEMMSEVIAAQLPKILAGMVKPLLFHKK

Experiment [10] shares this target. The experiment is described as follows: qHTS assay to identify small molecule antagonists of the progesterone receptor (PR) signaling pathway (AID 1346795; active means well fitted inhibition curve with a large enough effect in the signal ratio in the repeat runs, not every such curve was filed as active; the % refers to the signal ratio). An outline of the steps:
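Antagonist mode with agonist R5020 at 1 nM final and 16 hr incubation at 37C. Reporter was beta-lactamase driven by UAS in HEK293T (PR-UAS-bla), 2% charcoal-stripped serum; signal from LiveBLAzer FRET substrate, 2 hr at room temperature.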

Experiment [11] can be described thus: qHTS assay to identify small molecule antagonists of the progesterone receptor (PR) signaling pathway - cell viability counter screen (AID 1346798; active means well fitted curve in the direction sought with a large enough effect in the repeat runs; an effect the other way counts as inactive or inconclusive; further: series mostly up to about 92 µM; nearly all actives have a fitted effect of over 50% in size). An outline of the steps: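 Cytotoxicity read as CellTiter-Glo luminescence (30 min, room temperature) in the same wells as the beta-lactamase readout. HEK293T PR-UAS-bla cells in charcoal-stripped 2% FBS received compound and R5020, then 16 h at 37C, 5% CO2.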

A short description of experiment [12]: qHTS assay to identify small molecule agonists of the progesterone receptor (PR) signaling pathway - cell viability counter screen (AID 1346799). Further: nearly all actives have a fitted effect of over 45% in size. An outline of the steps:
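Cytotoxicity measured by CellTiter-Glo luminescence (30 min, RT) in the same wells as the PR beta-lactamase agonist read. Those HEK293T cells had 16 h compound treatment at 37 C in 2% charcoal-stripped FBS medium.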

A short description of experiment [13]: qHTS assay to identify small molecule antagonists of the TGF-beta/Smad signaling pathway - cell viability counter screen (AID 1346824; active means well fitted curve in the direction sought with a large enough effect in the repeat runs; an effect the other way counts as inactive or inconclusive; further: nearly all actives have a fitted effect of over 50% in size). An outline of the steps:
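SBE-bla HEK 293T cells were plated overnight at 37 C, then given compounds in DMSO plus TGF-beta1 (added as 0.25 ng/mL solution) for 5 hr. After the bla read, CellTiter-Glo was added to the same wells and luminescence read after 30 min at room temperature.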

A short description of experiment [14]: qHTS assay to identify small molecule agonists of the TGF-beta/Smad signaling pathway - cell viability counter screen (AID 1346829; active means well fitted curve in the direction sought with a large enough effect in the repeat runs; an effect the other way counts as inactive or inconclusive; further: top concentration of the series differs between compounds; nearly all actives have a fitted effect of over 45% in size). Summed up:
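After overnight seating at 37 C and 5% CO2, reporter cells got compounds for 5 hr and FRET substrate for 2 hr; cell viability then came from CellTiter-Glo luminescence.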

Experiment [15] can be described thus: qHTS assay to identify small molecule agonists of the TGF-beta/Smad signaling pathway (AID 1346859; active means well fitted activation curve with a large enough effect in the signal ratio in the repeat runs, not every such curve was filed as active; the % refers to the signal ratio; further: series mostly up to about 77 µM). Summed up:
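Fluorescence (ex 405 nm; em 460 and 530 nm) was read 2 h after LiveBLAzer FRET substrate at RT. The preceding compound treatment of overnight-plated SBE-bla HEK293T cells lasted 5 h at 37 C.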

The target of experiment [16] is Thyrotropin-releasing hormone receptor (Homo sapiens) (UniProt P34981). The experiment is described as follows: qHTS assay to identify small molecule antagonists of the thyrotropin-releasing hormone receptor (TRHR) signaling pathway (AID 1346877; active means well fitted inhibition curve with a large enough effect in the repeat runs, not every such curve was filed as active; further: series mostly up to about 51 µM). Summed up: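 In this cell-based calcium flux format, HEK293 cells expressing TRHR received test compound for 5 min before the agonist TRH (1 nM final). Dye loading lasted 2 h at 37 °C.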
Chain of Thyrotropin-releasing hormone receptor (Homo sapiens) (P34981 whole entry, looked up): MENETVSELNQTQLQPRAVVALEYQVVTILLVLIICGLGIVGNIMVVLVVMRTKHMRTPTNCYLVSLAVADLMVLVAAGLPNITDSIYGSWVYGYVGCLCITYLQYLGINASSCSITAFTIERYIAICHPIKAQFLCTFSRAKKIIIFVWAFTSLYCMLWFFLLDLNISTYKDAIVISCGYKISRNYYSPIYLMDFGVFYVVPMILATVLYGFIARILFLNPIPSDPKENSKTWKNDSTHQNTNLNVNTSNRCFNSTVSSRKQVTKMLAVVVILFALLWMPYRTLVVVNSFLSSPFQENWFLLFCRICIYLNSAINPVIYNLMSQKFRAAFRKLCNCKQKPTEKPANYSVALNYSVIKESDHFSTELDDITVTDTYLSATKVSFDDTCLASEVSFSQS

Experiment [17] has the same target. The experiment is described as follows: qHTS assay to identify small molecule agonists of the thyrotropin-releasing hormone receptor (TRHR) signaling pathway (AID 1346891). Further: series mostly up to about 58 µM. An outline of the steps: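 Agonist-mode intracellular calcium readout: kinetic fluorescence over 3 min at 1 s intervals after compound addition to TRHR-HEK293 cells (18 h seeded, 2 h dye-loaded at 37 C). Fifteen concentrations, triplicates.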

The nature of experiment [18]: qHTS assay to identify small molecule agonists of the estrogen receptor beta (ER-beta) signaling pathway - cell viability counter screen (AID 1259380; active means well fitted curve in the direction sought with a large enough effect in the repeat runs; an effect the other way counts as inactive or inconclusive; further: nearly all actives have a fitted effect of over 30% in size). Summed up:
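Viability of ER-beta-UAS-bla HEK293T cells was determined by CellTiter-Glo luminescence following 16 hr treatment with test compounds at 37C.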

The target of experiment [19] is Estrogen receptor (Homo sapiens) (UniProt P03372). The experiment is described as follows: qHTS assay to identify small molecule agonists of the estrogen receptor alpha (ER-alpha) signaling pathway in the presence of an antagonist (AID 1259383). Further: top concentration of the series differs between compounds; nearly all actives have a fitted effect of over 15% in size. Summed up: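 In VM7Luc4E2 cells, 4,000 per well, compounds at 15 concentrations were co-incubated 22hr at 37C with 10.0nM final ICI-182,780. Luminescence from the stably transfected 4×ERE-luciferase reporter was recorded 30min after ONE-Glo addition.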
Chain of Estrogen receptor (Homo sapiens) (P03372 whole entry, looked up): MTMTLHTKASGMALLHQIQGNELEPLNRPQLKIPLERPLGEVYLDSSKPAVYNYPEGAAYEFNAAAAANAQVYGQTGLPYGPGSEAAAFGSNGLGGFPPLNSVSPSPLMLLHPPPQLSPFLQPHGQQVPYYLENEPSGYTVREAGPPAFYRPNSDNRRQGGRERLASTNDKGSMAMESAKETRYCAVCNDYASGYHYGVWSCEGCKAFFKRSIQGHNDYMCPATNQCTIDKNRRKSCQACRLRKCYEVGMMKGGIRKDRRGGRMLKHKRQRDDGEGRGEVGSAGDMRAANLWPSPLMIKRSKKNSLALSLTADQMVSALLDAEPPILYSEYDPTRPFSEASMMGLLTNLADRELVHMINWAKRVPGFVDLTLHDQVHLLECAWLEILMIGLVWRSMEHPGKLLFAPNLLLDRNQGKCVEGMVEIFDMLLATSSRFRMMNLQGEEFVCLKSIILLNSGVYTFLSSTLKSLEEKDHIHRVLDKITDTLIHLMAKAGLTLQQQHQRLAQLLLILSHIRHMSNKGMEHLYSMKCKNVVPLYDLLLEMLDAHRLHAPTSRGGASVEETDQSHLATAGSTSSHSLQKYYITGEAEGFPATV

Experiment [20] is described as follows: qHTS assay to identify small molecule antagonists of the estrogen receptor beta (ER-beta) signaling pathway - cell viability counter screen (AID 1259382; active means well fitted curve in the direction sought with a large enough effect in the repeat runs; an effect the other way counts as inactive or inconclusive; further: series mostly up to about 92 µM; nearly all actives have a fitted effect of over 55% in size). Summed up: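 Tox21 10K library tested in qHTS format on ER-beta-bla HEK293T cells stimulated with 1nM E2; 16 hr treatment at 37C. Same-well CellTiter-Glo luminescence served as the cell viability measure.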

The structures appear in SMILES notation. Records with an inconclusive call do not appear. The source holds several records for some structures; these can differ, active in one and inactive in another. The source made the active and inactive calls. Unless noted, the call rests on the fitted dose curve.

Chain of Androgen receptor (Homo sapiens) (P10275 whole entry, looked up): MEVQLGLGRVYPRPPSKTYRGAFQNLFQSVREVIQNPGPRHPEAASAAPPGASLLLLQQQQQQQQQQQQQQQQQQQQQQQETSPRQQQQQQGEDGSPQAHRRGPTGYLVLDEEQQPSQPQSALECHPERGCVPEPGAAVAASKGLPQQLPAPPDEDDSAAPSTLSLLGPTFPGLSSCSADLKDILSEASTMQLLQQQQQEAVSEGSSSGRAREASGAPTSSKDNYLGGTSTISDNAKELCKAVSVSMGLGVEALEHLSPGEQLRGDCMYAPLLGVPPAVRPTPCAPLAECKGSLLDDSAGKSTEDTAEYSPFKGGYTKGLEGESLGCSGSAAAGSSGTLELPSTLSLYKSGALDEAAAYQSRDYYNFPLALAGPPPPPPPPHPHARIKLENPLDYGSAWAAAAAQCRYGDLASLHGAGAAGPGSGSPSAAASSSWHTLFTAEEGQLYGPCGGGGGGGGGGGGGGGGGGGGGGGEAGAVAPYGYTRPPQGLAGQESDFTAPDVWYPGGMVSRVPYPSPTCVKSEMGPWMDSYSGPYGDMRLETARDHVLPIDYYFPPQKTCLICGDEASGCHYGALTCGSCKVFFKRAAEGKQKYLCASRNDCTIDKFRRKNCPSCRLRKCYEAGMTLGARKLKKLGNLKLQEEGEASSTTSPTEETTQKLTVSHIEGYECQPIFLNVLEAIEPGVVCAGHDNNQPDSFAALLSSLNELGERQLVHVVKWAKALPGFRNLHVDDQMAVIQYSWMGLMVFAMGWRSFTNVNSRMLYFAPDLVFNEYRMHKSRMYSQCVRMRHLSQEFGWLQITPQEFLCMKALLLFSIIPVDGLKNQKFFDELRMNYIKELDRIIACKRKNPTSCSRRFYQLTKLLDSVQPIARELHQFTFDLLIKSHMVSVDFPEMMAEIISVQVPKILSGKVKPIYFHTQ
Chain of Thyrotropin receptor (Homo sapiens) (P16473 whole entry, looked up): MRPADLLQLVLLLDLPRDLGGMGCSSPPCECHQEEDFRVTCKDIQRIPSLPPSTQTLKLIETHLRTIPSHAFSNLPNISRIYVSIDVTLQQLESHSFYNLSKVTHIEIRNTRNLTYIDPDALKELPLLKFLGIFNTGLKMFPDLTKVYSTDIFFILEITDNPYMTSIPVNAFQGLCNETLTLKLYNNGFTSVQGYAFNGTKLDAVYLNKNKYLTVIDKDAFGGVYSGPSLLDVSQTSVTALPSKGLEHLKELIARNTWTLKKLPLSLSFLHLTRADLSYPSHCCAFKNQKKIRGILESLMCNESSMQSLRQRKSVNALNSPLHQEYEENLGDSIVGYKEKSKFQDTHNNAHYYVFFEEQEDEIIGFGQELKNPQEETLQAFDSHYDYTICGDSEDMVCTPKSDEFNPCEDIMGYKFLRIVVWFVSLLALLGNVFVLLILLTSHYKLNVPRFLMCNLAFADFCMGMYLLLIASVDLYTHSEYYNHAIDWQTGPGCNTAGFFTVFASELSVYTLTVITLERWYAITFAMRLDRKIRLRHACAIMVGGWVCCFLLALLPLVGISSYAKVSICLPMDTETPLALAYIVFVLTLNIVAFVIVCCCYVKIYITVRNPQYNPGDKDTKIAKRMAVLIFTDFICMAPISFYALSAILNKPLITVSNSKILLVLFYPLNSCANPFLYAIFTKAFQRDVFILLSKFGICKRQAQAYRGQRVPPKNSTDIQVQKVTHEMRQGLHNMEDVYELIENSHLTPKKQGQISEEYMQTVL
Chain of Estrogen receptor beta (Homo sapiens) (Q92731 whole entry, looked up): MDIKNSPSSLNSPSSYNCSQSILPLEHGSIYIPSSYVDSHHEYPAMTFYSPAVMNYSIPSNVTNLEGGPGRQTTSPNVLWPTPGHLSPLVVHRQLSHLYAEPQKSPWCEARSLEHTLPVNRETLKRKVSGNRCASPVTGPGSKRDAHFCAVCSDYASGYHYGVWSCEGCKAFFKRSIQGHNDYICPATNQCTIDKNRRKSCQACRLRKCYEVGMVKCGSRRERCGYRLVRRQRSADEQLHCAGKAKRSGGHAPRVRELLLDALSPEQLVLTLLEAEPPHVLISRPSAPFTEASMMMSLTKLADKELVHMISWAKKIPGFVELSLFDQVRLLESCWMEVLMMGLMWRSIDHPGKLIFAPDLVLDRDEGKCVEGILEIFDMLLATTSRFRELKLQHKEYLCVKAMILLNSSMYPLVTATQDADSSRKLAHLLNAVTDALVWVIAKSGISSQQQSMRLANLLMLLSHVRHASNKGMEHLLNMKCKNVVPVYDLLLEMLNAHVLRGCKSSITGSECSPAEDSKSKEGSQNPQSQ

In the case of `Cc1ccc(O)cc1`, the Potency entry in experiment [1], in experiment [3], in experiment [4], in [5], in [8] and in [9] was “inactive” each time. The Potency result in experiment [11], in experiment [12] and in [14] was “inactive” in each case. Also, the compound was called inactive in experiment [2], in [6], in experiment [7], in experiment [10], in experiment [13] and in experiment [15]. For the same compound, the outcome in experiment [16] and in experiment [17] was inactive.

For `CC1(C)[C@@H]2CC[C@@]1(C)C(=O)C2`, the Potency result in experiment [1], in experiment [3], in experiment [4], in experiment [18], in [19] and in experiment [8] was “inactive” throughout. In addition, the Potency result in [9], in experiment [11], in experiment [12] and in experiment [14] was “inactive” in each case. The call in experiment [2], in experiment [6], in [7], in [10], in experiment [13] and in experiment [15] was inactive. The result in experiment [16] and in experiment [17] was inactive.

As to `O=C(c1ccccc1)C(O)c1ccccc1` (configuration not stated), the Potency entry in experiment [1], in [3], in experiment [4], in experiment [18], in experiment [8] and in [9] was “inactive” throughout. For the same compound, the Potency entry in experiment [11], in experiment [12] and in [14] was “inactive” throughout. The outcome in [2], in experiment [6], in experiment [7], in experiment [10], in experiment [13] and in experiment [15] was inactive. The call in [16] and in [17] was inactive.

For the compound `CCCCC1C(=O)N(c2ccccc2)N(c2ccccc2)C1=O`, the Potency entry in experiment [1], in experiment [3], in experiment [4], in [18], in experiment [19] and in [8] was “inactive” throughout. For the same compound, the Potency result in experiment [9], in experiment [11], in [12] and in [14] was “inactive” each time. Besides, the result in experiment [2], in [6], in experiment [7], in experiment [10], in [13] and in [15] was inactive. For the same compound, the result in experiment [16] and in experiment [17] was inactive.

For `CC(O)CN(CCN(CC(C)O)CC(C)O)CC(C)O` (configuration not stated), the Potency entry in experiment [1], in experiment [3], in [4], in experiment [8], in experiment [9] and in experiment [11] was “inactive” each time. For the same compound, the Potency result in experiment [12] and in experiment [14] was “inactive” in each case. Also, the compound was classed as inactive in experiment [2], in experiment [6], in [7], in [10], in experiment [13] and in [15]. Also, the outcome in experiment [16] and in experiment [17] was inactive.

As for `NC(N)=NC(=O)c1nc(Cl)c(N)nc1N`, the Potency entry in experiment [1], in [3], in [4], in experiment [18], in experiment [19] and in [8] was “inactive” each time. Also, the Potency entry in experiment [9], in [11], in [12] and in [14] was “inactive” each time. Further, the result in [2], in experiment [6], in [7], in [10], in experiment [13] and in [15] was inactive. Besides, the call in experiment [16] and in [17] was inactive.

In the case of `Cc1cn([C@H]2C[C@H](N=[N+]=[N-])[C@@H](CO)O2)c(=O)[nH]c1=O`, the Potency in experiment [1] was 17.7 µM (active) and inactive. The Potency result in experiment [4], in experiment [20], in [19], in experiment [8], in experiment [9] and in experiment [11] was “inactive” throughout. In addition, the Potency result in experiment [12] and in [14] was “inactive” in each case. The result in experiment [10], in experiment [13] and in [15] was inactive.

As to `Nc1ccc(S(=O)(=O)c2ccc(N)cc2)cc1`, the Potency entry in [1], in experiment [4], in experiment [20], in experiment [19], in experiment [8] and in experiment [9] was “inactive” in each case. Further, the Potency entry in experiment [11], in experiment [12] and in experiment [14] was “inactive” in each case. Moreover, the compound was called inactive in [6], in experiment [7], in experiment [10], in experiment [13], in [15] and in [16]. Besides, the compound was called inactive in [17].

(Values after PubChem BioAssay (Tox21).)
